From PubChem BioAssay
Active and inactive are the calls of the source.

Assay: growth of efflux-deficient E. coli DRC39 – strain DRC39, OD650, 24 h, E. coli filamentation inducers, primary screen (AID 1178);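 note: growth measured as culture turbidity by optical density at 650 nm; test concentration not given here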
Conditions: E. coli DRC39 acrAB, higher = more signal, called active from +8 up or from −8 down

z-score, inactive:
C=C(COC)/C(=C/C[C@H](OC(C)=O)c1ccccc1OCCO)c1cc(C(=O)OC)ccc1OC -0.474
C=C(CCCC)/C(=C/C[C@H](OC(=O)c1ccncc1)c1cccc(OCCO)c1)c1cnc2ccccc2c1 -0.566
C=C(COC)C(=O)CC[C@@H](OC(C)=O)c1ccccc1OCCO 0.661
COc1ccc(C(O)C2C=CC3C(=O)N(c4ccccc4)C(=O)C3N2Nc2ccc(C#N)cc2)cc1OCc1ccccc1 (stereo unspecified) -0.933
CCOC(=O)C1=CC[C@@H](c2ccc(OC)cc2)N(S(=O)(=O)c2ccc(C)cc2)[C@H]1c1ccc(C)cc1 -0.346
C=C(CCCC)/C(=C/C[C@H](OC(C)=O)c1cccc(OCCO)c1)c1cnc2ccccc2c1 0.5
CC(=O)OCC1C2CC[C@H]3C(OCc4ccc(F)cc4C(F)(F)F)OC[C@]4(C)[C@H]3C2=C(CN4C(=O)OC(C)(C)C)[C@H](C)C1COC(C)=O (stereo partly specified) -1.47
CC(C)(C)OC(=O)CC[C@]1(C(=O)NCC(O)CO)N=C(c2ccc(OCCCO)cc2)O[C@H]1c1ccccc1N=[N+]=[N-] (stereo partly specified) -0.0029
COC(=O)[C@@]1(Cc2ccc(F)cc2)[C@H]2c3cc(C(=O)N(C)C)n(CCc4ccc(O)c(O)c4)c3C[C@H]2CN1C(=O)c1ccccc1 -0.0718
CC[C@@H]1C=C(C(=O)O)[C@H](c2ccc(OC)cc2)N1S(=O)(=O)c1ccc(C)cc1 -0.826
COC(=O)[C@@]1(Cc2ccccc2)N=C(c2ccc(OCCCO)cc2)O[C@H]1c1ccccc1CN=[N+]=[N-] 0.876
COc1ccc(C(=O)Nc2cccc(CN3C(=O)[C@@]4(O[C@@H](CC(=O)N5CCC[C@H]5CO)[C@H]([Si](C)(C)c5ccc(OC)cc5)[C@H]4C)c4ccccc43)c2)cc1 0.603
CC(=O)c1ccc(C(O)C2C=CC3C(=O)N(c4ccccc4)C(=O)C3N2Nc2ccc(C(C)C)cc2)cc1 (stereo unspecified) 0.481
COc1ccccc1CN1C(=O)c2ccccc2[C@](Cc2ccccc2I)(C(=O)NCC(C)C)[C@@H]1c1ccc(CO)cc1 1.05
C=CCNC(=O)[C@H]1[C@@H]2C(=O)O[C@@H](c3ccccc3)[C@@H](c3ccccc3)N2[C@@H](c2ccc(OCCO)cc2)[C@]12C(=O)Nc1ccc(C#CC3(O)CCCCCC3)cc12 0.352
[N-]=[N+]=Nc1ccccc1C[C@@]1(C(=O)NCC(O)CO)N=C(c2ccc(OCCCO)cc2)O[C@@H]1c1ccccc1 (stereo partly specified) 0.443
CCOC(=O)c1cn(C[C@H](Cc2ccccc2)NC(=O)N[C@H](CO)CCc2oc(C(C)=O)c(C(=O)OC)c2C(=O)OC)nn1 -0.124
Cc1ccc(S[C@]2(C(=O)NCCCN(C)C)CC(=O)N(Cc3ccccc3C(F)(F)F)[C@@H]2c2ccc(CO)cc2I)cc1 -0.108
COCCOC(=O)N1C(=O)[C@@]2(c3cc(C#CCNC(N)=O)ccc31)[C@H](C(=O)Nc1nc3ccccc3s1)[C@H]1C(=O)O[C@H](c3ccccc3)[C@H](c3ccccc3)N1[C@@H]2c1ccccc1OCCO 0.405
Cc1ccc(S[C@]2(C(=O)NC3CC3)CC(=O)N(C(C)C)[C@@H]2c2ccc(CO)cc2I)cc1 0.741
COc1cc(CO)cc(I)c1O[C@H]1C=C(C(=O)NCCO)C[C@@H]2O[C@H]12 -0.364
CC(=O)NCCCC[C@@H]1NC(=O)[C@H]2C[C@@H](C(=O)NCCCCCCNC(=O)CS)[C@@H](c3cccc(OCCO)c3)N2C1=O 0.0843
C=CC[C@@]1(C(=O)OC)N=C(c2ccc(OCCCO)cc2)O[C@@H]1c1ccccc1N=[N+]=[N-] 0.906
CCC(CC)C(O)C1C=CC2C(=O)N(c3ccccc3)C(=O)C2N1Nc1ccccc1F (stereo unspecified) -0.551
CN1C(=O)C2C(C1=O)C1C=C(CCCO)C2C(C2CC2)N1Cc1cccc(OC(F)(F)F)c1 (stereo unspecified) 0.492
C=C(CCCC)C(=O)CC[C@H](OC(=O)c1ccccc1-c1ccccc1C(=O)O)c1ccc(OCCO)cc1 0.373
COC(=O)[C@@]1(Cc2ccc(F)cc2)[C@H]2c3cc(C(=O)N(C)C)n(C)c3C[C@H]2CN1C(=O)c1ccccc1 -0.657
O=C(NC1CC1)[C@@H]1c2ccccc2C(=O)N(Cc2cc(C(F)(F)F)cc(C(F)(F)F)c2)[C@H]1c1ccc(CO)cc1 0.655
[N-]=[N+]=Nc1ccccc1[C@@H]1OC(c2ccc(OCCCO)cc2)=N[C@]1(CCS(=O)(=O)c1ccccc1)C(=O)NCC(O)CO (stereo partly specified) 0.125
CCCNC(=O)[C@@]1(Sc2ccc(C)cc2)CC(=O)N(Cc2ccccc2Cl)[C@@H]1c1ccc(CO)cc1I 0.466
COC(=O)[C@@]1(Cc2ccc(OC)cc2)[C@H]2c3cc(C(=O)N4CCCC4)n(CCn4cc([N+](=O)[O-])nc4C)c3C[C@H]2CN1C(=O)c1ccccc1 -0.784
COCC(=C=CC[C@H](O)c1ccccc1OCCO)C[C@H](O)COCc1ccccc1 -0.348
C=CC1c2cc(O)c(OC)cc2CCN1C (stereo unspecified) -0.0683
COc1ccc([Si](C)(C)[C@H]2[C@H](CC(=O)N3CCC[C@H]3CO)O[C@@]3(C(=O)N(Cc4ccc(N5CCCCC5=O)cc4)c4ccccc43)[C@@H]2C)cc1 -0.18
Cc1ccc(F)cc1S(=O)(=O)N[C@H]1CCN(Cc2ccc(OC(C)C)cc2)C1 -1.42
COC(=O)C(CC#Cc1ccc2c(c1)[C@]1(C(=O)N2)[C@H](c2ccccc2OCCO)N2[C@H](c3ccccc3)[C@H](c3ccccc3)OC(=O)[C@H]2[C@@H]1C(=O)N1CCc2cc(OC)c(OC)cc2C1)C(=O)OC 0.021
